PubChem BioAssay AID493220 (National Center for Advancing Translational Sciences (NCATS), 2011)
Records with an inconclusive call do not appear. Calls of active or inactive are those of the source. Calls come from the whole dose curve.

Target: Polyunsaturated fatty acid lipoxygenase ALOX15 (Homo sapiens) (UniProt P16050)
Test: Inhibitors of 12-hLO (12-human lipoxygenase): 15hLO-1 Cuvette-Based Inhibition Counterscreen Assay for 12hLO Followup Compounds
Details: purified 15hLO-1, UV 234 nm product formation
Experimental: Human lipoxygenase 15hLO-1 is a member of the closely related lipoxygenase family of enzymes which catalyze the site-specific oxidation of arachidonic acid to various hormone precursor molecules and as such is a candidate for drug development in a variety of disease areas, such as cancer and inflammation. The enzyme activity of 15hLO-1 was determined by a direct measurement of product formation by monitoring the absorbance at 234 nm in a 2 mL cuvette. IC50 values of inhibitors were obtained by measuring the enzymatic rate at a variety of concentrations (Carroll et al, Segraves et al). A purified preparation of human 15hLO-1 was supplied by Professor Ted Holman, University of California, Santa Cruz. This assay was run against 12hLO followup compounds with the goal of identifying selective 12hLO inhibitors. Assay Provider: Holman, T.R., University of California, Santa Cruz Screening Center PI: Austin, Christopher P. Screening Center: NIH Chemical Genomics Center
For control experiments, 2 mL of substrate buffer (10 uM arachidonic acid / 25 mM HEPES / 0.01% (v/v) Triton X-100, pH 8.0) was aliquoted in a cuvette with a magnetic stir bar. After equilibrium was ensured, an aliquot of inhibitor solvent was added (DMSO), and equilibrium was once again assured. The reaction was started by adding enzyme to the cuvette and the reaction was followed until completed. The inhibition experiments were performed as above, except the actual inhibitory compound was added instead of vehicle. To achieve an IC50, typically 5 concentrations of the inhibitor were studied. If the inhibitor concentration was constant, then five different reaction volumes were used. Step \ Parameter \ Value \ Description 1; UV-Vis; 234 nm; Equilibration 2; Reagent; 2 mL; Substrate buffer 3; UV-Vis; 234 nm; Equilibration 4; Reagent; varies; Compound 5; UV-Vis; 234 nm; Equilibration 6; Reagent; 50-200 nM; Enzyme 12-hLO 7; UV-Vis; 234 nm; Enzymatic reaction Step \ Notes 1; Blank cuvette to air. 2; 10 uM AA, 25 mM HEPES, 0.01% Triton X-100, pH 8. 3; No change in absorbance ensured. 4; Compound vehicle or compound in various concentrations depending on potency. 5; No change in absorbance ensured. 6; Enzyme concentration to achieve reaction rate between 0.02 and 0.04 AU/s. 7; Enzymatic reaction visualized until completion.

Sequence of Polyunsaturated fatty acid lipoxygenase ALOX15 (Homo sapiens) (P16050 whole entry, looked up): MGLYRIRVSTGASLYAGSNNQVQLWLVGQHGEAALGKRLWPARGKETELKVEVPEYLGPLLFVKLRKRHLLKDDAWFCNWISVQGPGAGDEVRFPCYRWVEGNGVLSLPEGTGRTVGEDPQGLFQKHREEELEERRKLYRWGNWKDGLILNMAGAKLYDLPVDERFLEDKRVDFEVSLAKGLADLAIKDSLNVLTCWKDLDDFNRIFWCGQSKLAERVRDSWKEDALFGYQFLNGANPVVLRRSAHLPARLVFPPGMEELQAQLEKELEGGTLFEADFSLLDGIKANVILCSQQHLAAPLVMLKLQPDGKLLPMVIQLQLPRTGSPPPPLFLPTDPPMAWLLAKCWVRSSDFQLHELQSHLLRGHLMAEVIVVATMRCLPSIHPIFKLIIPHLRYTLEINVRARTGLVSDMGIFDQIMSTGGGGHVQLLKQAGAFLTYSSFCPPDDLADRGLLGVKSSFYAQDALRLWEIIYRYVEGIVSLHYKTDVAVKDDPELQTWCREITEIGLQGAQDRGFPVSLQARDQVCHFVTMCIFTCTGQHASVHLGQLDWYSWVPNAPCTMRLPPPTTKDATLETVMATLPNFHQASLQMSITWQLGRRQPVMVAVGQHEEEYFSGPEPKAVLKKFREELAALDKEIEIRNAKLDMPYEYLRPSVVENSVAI

Row | Compound | Potency | outcome
1 | O=S(=O)(Nc1ccc(O)c(Sc2nc3ccccc3s2)c1)c1ccc(Cl)cc1 | 12.6 µM (active) | 
2 | COc1ccc(-c2n[nH]c(C)c2-c2ccc(Cl)cc2)c(O)c1 | 3.51 µM (active) | 
3 | CCc1cc(-c2n[nH]c(C)c2Oc2ccc(C(C)C)cc2)c(O)cc1O | 3.87 µM (active) | 
4 | Oc1ccc(-c2nc(-c3ccc(O)c(O)c3)cs2)cc1 | 0.61 µM (active) | 
5 | CSCCC(NC(=O)c1ccc(Cl)cc1)C(=O)OCC(=O)Nc1ccc(C#N)cc1 (stereo not given) | 46.2 µM (active) | 
6 | Oc1ccc(-c2csc(-c3ccccc3)n2)cc1O | 0.67 µM (active) | 
7 | CCCOC(=O)c1ccc(Oc2cn[nH]c2-c2ccc(OC)cc2O)cc1 | 13.1 µM (active) | 
8 | COc1ccc(-c2n[nH]c(C(F)(F)F)c2-c2cc3ccccc3o2)c(O)c1 | 6.5 µM (active) | 
9 | Oc1ccc(Cl)cc1-c1cc(-c2ccco2)[nH]n1 | 2.03 µM (active) | 
10 | COc1ccc(C(Nc2ccccn2)c2c(NC(=O)c3ccco3)sc(C)c2C)cc1 (stereo not given) | 62.7 µM (active) | 
11 | Cc1oc2c(O)c(O)ccc2c(=O)c1-c1cnn(-c2ccccc2)c1 | 18.9 µM (active) | 
12 | Cc1ccc(C(=O)/C=C/c2c[nH]c3ccccc23)cc1 | 20.6 µM (active) | 
13 | CCOC(=O)CNC(c1ccccc1)c1cc(Br)ccc1NC(=O)CCN1CCOCC1 (stereo not given) |  | inactive
14 | CC1=NN(c2ccc(Cl)cc2)C(=O)C1C(c1cccc(O)c1)c1c(C)[nH]n(-c2ccc(Cl)cc2)c1=O (stereo not given) | 22.8 µM (active) | 
15 | COc1cc(CNc2ccc(O)cc2)cc(Br)c1OCc1ccccc1F |  | inactive
16 | Cc1ccc(S(=O)(=O)Nc2ccc(NC(=O)Nc3cccc(C(F)(F)F)c3)cc2)cc1 | 31.5 µM (active) | 
17 | O=C1c2ccccc2NC(c2ccc(Cl)cc2Cl)N1O (stereo not given) | 37.4 µM (active) | 
18 | COc1ccc(NC2=NCC(Cc3ccc(Br)cc3)S2)cc1 (stereo not given) | 8.89 µM (active) | 
19 | O=C(Nc1nnc(-c2ccc(Cl)cc2)o1)c1ccccc1Br |  | inactive
20 | Cc1cccnc1NCc1ccc(O)c2ncccc12 | 23.9 µM (active) | 

Row | Compound | Potency | outcome
21 | CC(Oc1ccc(Cl)cc1Cl)C(=O)NC1=NN(c2ccccc2)C(=O)C1 (stereo not given) | 65 µM (active) | 
22 | CCc1cc(-c2[nH]ncc2-c2ccc3c(c2)OCO3)c(O)cc1O | 4.01 µM (active) | 
23 | COc1cc(CNc2ccc(N3CCCC3)cc2)ccc1OCc1ccccc1 |  | inactive
24 | Oc1ccc(C2=Nn3c(nnc3-c3ccco3)SC2)cc1O | 39.1 µM (active) | 
25 | O=C(/C=C/c1ccc(O)c(O)c1)c1ccc(S(=O)(=O)N2CCCCCC2)cc1 | 1.31 µM (active) | 
26 | c1ccc(-c2nc(NCc3cccnc3)c3oc4ccccc4c3n2)cc1 | 31 µM (active) | 
27 | COc1ccc(/C=C/c2nc(-c3ccccc3O)n[nH]2)cc1 | 11.2 µM (active) | 
28 | Cc1ccc(S(=O)(=O)Nc2nc(C)c(NC(=O)Nc3ccc(Cl)cc3Cl)s2)cc1 |  | inactive
29 | N#CC1=C(N)Oc2n[nH]c(-c3cccs3)c2C1C1CCCCC1 (stereo not given) | 9.33 µM (active) | 
30 | COc1ccc(-c2[nH]ncc2-c2ccc(Cl)cc2)c(O)c1 | 6.81 µM (active) | 
31 | Cc1[nH]nc(-c2ccc(O)cc2O)c1Oc1ccccc1 | 15.6 µM (active) | 
32 | CSc1ccc(S(=O)(=O)Nc2ccc(S(=O)(=O)Nc3ccc(C)cc3)cc2)cc1 | 45 µM (active) | 
33 | COc1ccc2nc(NC(=O)c3cccc(OCc4c(C)noc4C)c3)sc2c1 | 33.6 µM (active) | 
34 | Oc1ccccc1-c1cc(-c2ccccc2Cl)[nH]n1 | 1.62 µM (active) | 
35 | O=C(Nc1nnc(C2=COCCO2)o1)c1ccc(Cl)cc1 |  | inactive
36 | Cc1ccc(C(=O)Nc2nnc(-c3ccco3)o2)cc1 |  | inactive
37 | O=C(NC(=S)Nc1ccccc1N1CCCC1)c1ccc([N+](=O)[O-])cc1 |  | inactive
38 | CCOc1ccc(-c2[nH]ncc2Oc2cccc(OC)c2)c(O)c1 | 2.96 µM (active) | 
39 | Cc1ccc(NC(=O)Nc2cccs2)c(Cl)c1 | 58.8 µM (active) | 
40 | Cc1[nH]nc(-c2ccc(O)cc2O)c1-c1ccc(Cl)cc1 | 9.99 µM (active) | 
